{
  "source": "PubChem BioAssay (NCI)",
  "note": "Compounds without any hit were thinned out: in the full panel of roughly 83,000, 20% have a hit.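 Plates (96-well) were seeded with cells, treated with compound at one concentration, and incubated for 48 hours before percent growth was determined.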 Calls of active or inactive are those of the source. Rule for the calls: active = growth percent below 10; inactive = the rest.",
  "data": [
    {"system": "UO-31 renal", "assay": "NCI-60 one-dose screen, 48 h (100 = growth as untreated, 0 = no growth, -100 = all killed)", "settings": "10 µM unless noted", "values": [
      {"smiles": "COc1cc(-c2nnc(-c3nc(-c4cc(OC)c(OC)c(OC)c4)n4ccccc34)o2)ccc1N", "growth": "38.6% (inactive)"},
      {"smiles": "O=C(Nc1ccc2c(c1)C(=O)c1ccccc1-2)c1ccccc1", "growth": "69.7% (inactive)"},
      {"smiles": "COc1ccc(CNC(=O)c2c(C)n([O-])c3ccc(OC)cc3[n+]2=O)cc1", "growth": "21.9% (inactive)"},
      {"smiles": "N#CC(C#N)C(C#N)C#N", "growth": "89.1% (inactive)"},
      {"smiles": "CC[N+](CCCCCCCCCC[N+](CC)(c1ccccn1)c1ccccn1)(c1ccccn1)c1ccccn1", "growth": "26.4% (inactive)"},
      {"smiles": "CCCCCCCSc1ncnc2[nH]ncc12", "growth": "60.6% (inactive)"},
      {"smiles": "O=C(NCCNC(=O)Oc1cccc2ccccc12)Oc1cccc2ccccc12", "growth": "45.4% (inactive)"},
      {"smiles": "Cc1[nH]c(=O)[nH]c(=O)c1CCSSCCc1c(C)[nH]c(=O)[nH]c1=O", "growth": "83.3% (inactive)"},
      {"smiles": "COc1cnc2c(c1)C(=O)c1c-2n(CCCN2CCCC2)c(=O)c2cc(F)ccc12", "growth": "-96.2% (active)"},
      {"smiles": "CSc1nc(-c2ccc(O)cc2O)c2c(=O)[nH]c(Nc3ccc(S(=O)(=O)Nc4nc(C)cc(C)n4)cc3)nc2n1", "growth": "112% (inactive)"},
      {"smiles": "c1ccc(COc2ccc(Nc3ncnc4c3cnn4-c3ccccc3)cc2)cc1", "growth": "79.6% (inactive)"},
      {"smiles": "O=C1/C(=C/c2ccc(F)cc2)Cc2ccccc21", "growth": "92.5% (inactive)"},
      {"smiles": "CC[n+]1c(/C=C/c2ccc(N3CCCC3)cc2)cccc1/C=C/c1ccc(N2CCCC2)cc1", "growth": "-92.6% (active)"},
      {"smiles": "ICCC(c1ccccc1)(c1ccccc1)c1ccccc1", "growth": "49.6% (inactive)"},
      {"smiles": "O=C(CSc1nnc(-c2cc(-c3ccccc3)nc3ccccc23)o1)c1ccc(Br)cc1", "growth": "83.1% (inactive)"},
      {"smiles": "O=c1[nH]c(SCc2ccccc2)nc2nc(Nc3ccc(NC(=S)Nc4ccccc4)cc3)nc(-c3ccc(O)cc3O)c12", "growth": "107% (inactive)"},
      {"smiles": "Cc1cc(Cl)ccc1Nc1nc(C(F)(F)F)ccc1C(=O)N/N=C/c1ccc(Cl)cc1", "growth": "-43.3% (active)"},
      {"smiles": "Cc1sc2nc3c4ccccc4c(NCCCN(C)C)nn3c(=O)c2c1C", "growth": "-91.9% (active)"},
      {"smiles": "COCCOCCOCCOCCOc1ccc2c(c1)C(=O)c1nc3ncccc3c(=O)n1-2", "growth": "-7.56% (active)"},
      {"smiles": "Nc1ccc2c(c1)C(=O)c1cc(Cl)c(Cl)cc1-2", "growth": "49.9% (inactive)"},
      {"smiles": "COc1ccc2c(c1)C(=Nc1cc(OC)c(OC)c(OC)c1)C(=O)N2", "growth": "46.9% (inactive)"},
      {"smiles": "CN(C)CCCN=c1cc2c(=O)n(CCCN(C)C)c(=O)c3c(NCCCN(C)C)cc4c(O)n(CCCN(C)C)c(=O)c1c4c3-2", "growth": "-26.6% (active)"},
      {"smiles": "COc1ccc(-c2cnc(SCC(=O)Nc3ccc(-c4nc5ccccc5s4)cc3)n2-c2ccc(OC)cc2)cc1", "growth": "91.7% (inactive)"},
      {"smiles": "O=c1[nH]cc(Nc2cc(Cl)c3nonc3c2[N+](=O)[O-])c(=O)[nH]1", "growth": "89.3% (inactive)"},
      {"smiles": "CCOC(=O)Nc1cc(-c2ccc(C)c(NS(C)(=O)=O)c2)nn2c(C)nnc12", "growth": "-1.22% (active)"},
      {"smiles": "NS(=O)(=O)c1cc2c(cc1Cl)NC=NS2(=O)=O", "growth": "82.1% (inactive)"},
      {"smiles": "COc1ccc2ncccc2c1Cc1c(OC)ccc2ncccc12", "growth": "55.6% (inactive)"},
      {"smiles": "c1ccc(-c2n(Cc3ccc4ccccc4c3)cc[n+]2Cc2ccc3ccccc3c2)cc1", "growth": "-16.6% (active)"},
      {"smiles": "Nc1nc(Nc2ccccc2SSc2ccccc2Nc2nc(N)nc(-c3cccc(Cl)c3)n2)nc(-c2cccc(Cl)c2)n1", "growth": "83.9% (inactive)"},
      {"smiles": "CC1CN(CC(O)c2ccc(Br)cc2)CCO1", "note": "(centres undefined)", "growth": "85.4% (inactive)"},
      {"smiles": "CC[C@@H](C)/C=C(C)/C=C/C(=O)c1c(O)c(-c2ccc(O)cc2)cn(OC2CC(=O)CCC(C)OC(=O)CC2O)c1=O", "note": "(some centres undefined)", "growth": "-15.5% (active)"},
      {"smiles": "CCCCc1n(Cc2ccc3ccccc3c2)cc[n+]1Cc1ccc2ccccc2c1", "growth": "18.9% (inactive)"},
      {"smiles": "COc1cc(/C=C2\\SC(N3CCCCC3)=NC2=O)ccc1OCCCCCCOc1ccc(/C=C2\\SC(N3CCCCC3)=NC2=O)cc1OC", "growth": "33.5% (inactive)"},
      {"smiles": "CCCCCCCCN(CCO)CCCCCCCC", "growth": "80.2% (inactive)"}
    ]}
  ]
}
